Data on 44 molecules can be found in PubChem BioAssay (NCI).

Test systems include MDA-MB-435 melanoma; SW-620 colon; MCF7 breast; HCT-116 colon; HCC-2998 colon; KM12 colon; BT-549 breast.
What all share (experiment): NCI-60 one-dose screen, 48 h (100 = growth as untreated, 0 = no growth, -100 = all killed)
Common to all, as to conditions: 10 µM unless noted

“And” between values parts separate entries of the source, which are not always exact repeats. Equal values may be shown once. About 83,000 compounds went through this panel and 20% of them were active in at least one assay; those are over-represented in the sample as a whole.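 Step 1: grow cells in 96-well plates. Step 2: add test compound at a single concentration. Step 3: incubate 48 h. Step 4: record percent growth.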 The source made the active and inactive calls. Rule for the calls: active = growth percent below 10; inactive = the rest.

`COc1ccc(/C=N/OCC(O)CN2CCC(O)CC2)cc1OC1CCCC1` (stereo not drawn): the growth is 102% (inactive) with MDA-MB-435 melanoma; 104% (inactive) with SW-620 colon; 94.7% (inactive) with MCF7 breast; 89.6% (inactive) in the assay on HCT-116 colon; 101% (inactive) with HCC-2998 colon; 109% (inactive) in the assay with KM12 colon.

`COC(=O)C(=O)C(C(=O)C(=O)Nc1ccccc1C(=O)OC)c1nc2ccc(C(=O)c3ccccc3)cc2[nH]c1=O` (stereo not drawn): in the assay with MCF7 breast, the growth is 58.7% [100 µM] (inactive) and 7.77% [100 µM] (active).

Turning to `C[C@]1(CO)C[C@@H](O)C[C@]2(C)[C@@H]1CC[C@@]13C[C@@H]4[C@@H](C[C@H]12)[C@]4(C)C3`, the growth in the assay with MDA-MB-435 melanoma was 99.5% (inactive); in the assay with SW-620 colon, 101% (inactive); in the assay on MCF7 breast it was 102% (inactive); with HCT-116 colon it was 89.3% (inactive); in the assay on KM12 colon, 109% (inactive).

With `CCCCCCCC/C=C\CCCCCCCCOc1cccc(CC(=O)NCC[N+]2(C)CCOCC2)c1`, the growth in the assay with BT-549 breast was 98.8% (inactive); in the assay with MDA-MB-435 melanoma it was 94% (inactive); in the assay on SW-620 colon, 89.1% (inactive); with MCF7 breast, 83.8% (inactive); in the assay with HCT-116 colon, 78.5% (inactive); in the assay on KM12 colon it was 64.1% (inactive).

`CC(C)(C)N/N=C(\C(=O)Nc1ccc([N+](=O)[O-])cc1[N+](=O)[O-])c1nc2ccc([N+](=O)[O-])cc2[nH]c1=O`: in the assay on MCF7 breast, the growth is 56.5% [100 µM] (inactive) and 7.04% [100 µM] (active).

Regarding `C=C1C(=O)OC2C1CC(O)/C(C)=C\CCC1(C)OC21` (stereo not drawn), in the assay with MCF7 breast, the growth was 21.9% [100 µM] (inactive) and -83.3% [100 µM] (active).

As for `Cc1ccc(NC(=S)C#N)c(C)c1`, in the assay on MCF7 breast, the growth was 48.6% [100 µM] (inactive) and -77.7% [100 µM] (active).

On to `CCOC(=O)C1(C#N)C(=O)c2cc[n+](CC[n+]3ccc4c(c3)C(=O)C(C#N)(C(=O)OCC)C4=O)cc2C1=O` (stereo not drawn), for which, in the assay with MCF7 breast, the growth was 88.7% [100 µM] (inactive) and 89.4% [100 µM] (inactive).

As to `CC(C)(C)O/N=C/c1cc(NC(=S)c2ccsc2)ccc1Cl`, in the assay on MCF7 breast, the growth was -74.5% [100 µM] (active) and -71.7% [100 µM] (active).

For the molecule `CC1(C)CC2(C)OC(=N)C1(C#N)C2(C#N)C#N` (stereo not drawn), in the assay with MCF7 breast, the growth is -56.8% [100 µM] (active) and -71.8% [100 µM] (active).

Take `CN(C)CCNc1ccc(NCC[N+](C)(C)Cc2ccc([N+](=O)[O-])cc2)c2c1C(=O)c1ccccc1C2=O`: in the assay on MCF7 breast, the growth was 6.38% [25 µM] (active) and -100% [25 µM] (active).

For the molecule `COC(=O)c1ccc(CCc2cc(O)c(Br)cc2O)cc1`, the growth in the assay with MCF7 breast was -61.7% [100 µM] (active) and -71.7% [100 µM] (active).

With `O=C1c2c(O)ccc(O)c2C(=O)c2c(NCCNC(=O)C(O)C(O)C(O)C(O)CO)ccc(NCCNC(=O)C(O)C(O)C(O)C(O)CO)c21` (stereo not drawn), the growth in the assay with MCF7 breast was -95.5% [100 µM] (active) and -100% [100 µM] (active).

For the molecule `CC(=O)Nc1c(C)cc2c(nc3n2CCC3OC(C)=O)c1[N+](=O)[O-]` (stereo not drawn), the growth in the assay with MCF7 breast is 105% [100 µM] (inactive) and 101% [100 µM] (inactive).

`N#Cc1cnn2c1n[n+]([O-])c1ccc(Cl)cc12`: the growth in the assay with MCF7 breast is 9.63% [100 µM] (active) and -99.2% [100 µM] (active).

`CC(C)=CCC/C(C)=C/CC/C(C)=C/CSc1ccc(Cl)cc1C(=O)O`: the growth with MCF7 breast was -52.6% [100 µM] (active) and 17.2% [100 µM] (inactive).

With `Cc1cc(-c2nc3ccccc3s2)ccc1N`, the growth in the assay with MCF7 breast was 27.4% [100 µM] (inactive) and 5.42% [100 µM] (active).

As to `CCOc1cc2c(cc1O)/C(=N\N)C[C@@H]1[C@@H]2CC[C@]2(C)[C@@H](O)CC[C@@H]12`, in the assay on MCF7 breast, the growth was 20.2% [100 µM] (inactive) and -66.9% [100 µM] (active).

`CC#CC#C/C=C1/C=CC2(CCCCO2)O1` (stereo not drawn): the growth in the assay with MCF7 breast is 53.8% [100 µM] (inactive) and 0.753% [100 µM] (active).

In the case of `CC(=O)Oc1ccc2ccc(=O)oc2c1OC(C)=O`, the growth with MCF7 breast is -69.1% [100 µM] (active) and -65% [100 µM] (active).

As to `CC(C)=CCC/C(C)=C/CC/C(C)=C/CC/C(C)=C/C=C/C=C(\C)CC/C=C(\C)CC/C=C(\C)CCC=C(C)C`, the growth in the assay with MCF7 breast is 74.5% [100 µM] (inactive) and 28.2% [100 µM] (inactive).

In the case of `CCOC(=O)c1nc2cc(C(F)(F)F)ccc2nc1Nc1ccc(F)cc1`, the growth in the assay with MCF7 breast was 34% [100 µM] (inactive) and 3.76% [100 µM] (active).

Turning to `Cc1sccc1C(=S)Nc1ccc(Cl)c(/C=N/OC(C)(C)C)c1`, the growth with MCF7 breast was -73.5% [100 µM] (active) and -46.7% [100 µM] (active).

In the case of `CC(=O)OC(C)c1cc2c(s1)C(=O)c1ccsc1C2=O` (stereo not drawn), in the assay on MCF7 breast, the growth was -61.2% [100 µM] (active) and -98.9% [100 µM] (active).

Regarding `CC1OC(OC2C(O[C@H]3CC[C@@]4(C)C(=CC[C@H]5[C@@H]6C[C@@H]7O[C@]8(CC[C@H](C)CN8)[C@@H](C)[C@@H]7[C@@]6(C)CC[C@@H]54)C3)OC(CO)C(O)C2OC2OC(CO)C(O)C(O)C2O)C(O)C(O)C1O` (stereo partly drawn), the growth in the assay on MCF7 breast was 91.3% [100 µM] (inactive) and -95.2% [100 µM] (active).

On to `CC#CC#C/C=C1\C=CC2(OC=CC2OC(C)=O)O1` (stereo not drawn), for which the growth in the assay with MCF7 breast was -91.4% [100 µM] (active) and -48.8% [100 µM] (active).

Consider `Cc1cc(N2CCCC2)c([N+](=O)[O-])cc1[N+](=O)[O-]`, for which the growth with MCF7 breast was 65.2% [100 µM] (inactive) and 89% [100 µM] (inactive).

Take `COc1cc([N+](=O)[O-])c(OC)c2c(Nc3ccc(S(=O)(=O)O)c4cc(S(=O)(=O)O)cc(S(=O)(=O)O)c34)cc(C)nc12`: the growth in the assay on MCF7 breast is -88.5% [100 µM] (active) and -100% [100 µM] (active).

With `CCOC(=O)CCCOc1cc(-c2ccccc2F)nc2cc3c(cc12)OCO3`, in the assay with MCF7 breast, the growth was 14.3% [100 µM] (inactive) and -100% [100 µM] (active).

On to `CCC1CC(C)C(O)/C=C/C=C/CC(C)OC(=O)CC(O)C(OC)C1OC1OC(C)CC(O)(C(C)=O)C1O` (stereo not drawn), for which the growth in the assay on MCF7 breast is 32% [100 µM] (inactive) and 5.08% [100 µM] (active).

On to `ClC(Cl)(Cl)C1CCOC1n1nnc2ccccc21` (stereo not drawn), for which the growth in the assay with MCF7 breast was 68.3% [100 µM] (inactive) and 0.0175% [100 µM] (active).

Turning to `O=C(CCc1ccccc1)On1c(-c2ccccc2)nc2ccccc2c1=S`, in the assay on MCF7 breast, the growth is -34.4% [100 µM] (active) and -60.1% [100 µM] (active).

In the case of `C=C1C(=O)OC2/C=C(\CO)C(OC(C)=O)CC(O)/C(C)=C/C(OC(=O)C(C)CC)C12` (stereo not drawn), the growth in the assay with MCF7 breast is -87% [100 µM] (active) and -86.7% [100 µM] (active).

With `Nc1cc2c3c(cccc3c1)C(=O)N(c1ccc(OCCN3CCCCC3)cc1)C2=O`, the growth in the assay with MCF7 breast was -95.1% [100 µM] (active) and -100% [100 µM] (active).

On to `N#Cc1c(SCc2ccccc2)nc(-c2ccccc2)[nH]c1=S`, for which the growth in the assay with MCF7 breast is 3.22% [100 µM] (active) and -27% [100 µM] (active).

Regarding `NNC1=N/C(=C\c2ccco2)C(Cl)=N1`, in the assay with MCF7 breast, the growth is 16.5% [100 µM] (inactive) and -15.6% [100 µM] (active).

Take `N#C/C(=C\c1ccccc1)C(=O)Nc1nnc(-c2ccccc2)o1`: in the assay with MCF7 breast, the growth is 33.4% [100 µM] (inactive) and 3.23% [100 µM] (active).

For `CCOc1cc2c(cc1O)C(=O)C[C@@H]1[C@@H]2CC[C@]2(C)[C@@H](O)CC[C@@H]12`, in the assay with MCF7 breast, the growth was 4.23% [100 µM] (active) and -100% [100 µM] (active).

Take `COc1cc(CC2c3cc(OC)c(OC)cc3CCN2C)c(Oc2cc3c(cc2OC)-c2c(O)c(OC)cc4c2C(C3)N(C)CC4)cc1OC` (stereo not drawn): the growth in the assay with MCF7 breast is 20.4% [100 µM] (inactive) and -77.4% [100 µM] (active).

As for `CC1=CCC2C3(C)CCC2(C(C)C)C1C3` (stereo not drawn) (tested in a mixture with another compound), the growth in the assay with MCF7 breast was -76.9% [100 µM] (active) and -91.7% [100 µM] (active).

In the case of `CC(=O)c1cc2c(s1)C(=O)c1scc(C(C)=O)c1C2=O`, the growth in the assay on MCF7 breast was -68.6% [100 µM] (active) and -79.8% [100 µM] (active).

As to `CC(=O)c1cc2c(s1)C(=O)c1ccsc1C2=O`, in the assay with MCF7 breast, the growth was -62.9% [100 µM] (active) and -100% [100 µM] (active).

`CC(=O)OC(=C(C#N)C#N)c1nccnc1C(C)=O`: the growth in the assay with MCF7 breast was 106% [20 µM] (inactive) and 75.4% [20 µM] (inactive).

As for `CC(C)C1OC23CCCCC2C(C#N)(C#N)C1(C#N)C(=N)O3` (stereo not drawn), in the assay with MCF7 breast, the growth was -20.4% [100 µM] (active).
